Assay outcomes from PubChem BioAssay.
FBW7 activator: FBW7 E3 ligase activators, primary screen, biochemical, AlphaScreen, human; F-box/WD repeat-containing protein 7 (Homo sapiens), Q969H0; AID 1259310, 2017; AlphaScreen FBW7–phospho-cyclin E peptide binding, activator screen; actives 0.13% (n = 650,000); normalized activity (activation), % at 26.1 µM; in the data active = normalized activity above about 1.9%;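 also: purified mutant Fbw7 with reduced substrate affinity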
GPR151 activ: activators of human GPR151, primary screen, cell-based, PathHunter beta-arrestin, luminescence; G-protein coupled receptor 151 (Homo sapiens), Q8TDV0; actives 1% (n = 650,000); PathHunter beta-arrestin GPR151 cells; AID 1508602, 2020; activation, % at 11.2 µM; in the data active = activation above about 4.9%;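 also: 0% = median of compound wells and 100% = cells with positive control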
Target sequence (Q8TDV0 whole entry, looked up): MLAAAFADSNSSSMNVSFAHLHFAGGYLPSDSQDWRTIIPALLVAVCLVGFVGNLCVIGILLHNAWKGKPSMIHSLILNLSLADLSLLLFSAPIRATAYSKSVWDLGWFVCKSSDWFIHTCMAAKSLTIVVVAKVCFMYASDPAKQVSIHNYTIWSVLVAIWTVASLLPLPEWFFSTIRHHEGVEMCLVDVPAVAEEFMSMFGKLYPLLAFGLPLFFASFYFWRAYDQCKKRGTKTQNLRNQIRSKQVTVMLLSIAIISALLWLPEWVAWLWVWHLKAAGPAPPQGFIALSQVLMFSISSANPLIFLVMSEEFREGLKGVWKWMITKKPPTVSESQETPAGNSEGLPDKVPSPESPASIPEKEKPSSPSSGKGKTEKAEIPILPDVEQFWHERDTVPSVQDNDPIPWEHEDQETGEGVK
MITF primary: MITF inhibitors, primary screen, biochemical, AlphaScreen, human; AlphaScreen MITF homodimerization, bead proximity signal; inhibition, % at 2.6 µM; actives 0.91% (n = 650,000); AID 1259374, 2018; in the data active = inhibition above about 50%;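 also: 0% = vehicle wells with protein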
TEAD-YAP block: TEAD-YAP interaction inhibition, primary screen, TEAD-YAP interaction inhibitor project, luminescence, HEK-TIYL cells; inhibition, % at 9.12 µM; actives 1.4% (n = 640,000); TEAD-Gal4/YAP UAS-luciferase luminescence; AID 1259422, 2018; in the data active = inhibition above about 32%;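 also: 0% = median of test compound wells and 100% = reference inhibitor wells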
GPR151 confirm: GPR151 activators, triplicate retest, confirmation, cell-based, PathHunter beta-arrestin, luminescence; 6,700 tested, under 10 active; shares compounds with GPR151 activ; activation, % at 11.2 µM; GPR151 PathHunter beta-arrestin cells, 90 min; % of EA-reagent control over plate median;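 active = mean percent activation across replicates above the confirmation screen cutoff of 4.91%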
GPR119 ag: GPR119 activators in beta-arrestin cells, counter-screen for GPR151 activator project, cell-based, PathHunter beta-arrestin, luminescence, triplicate; shares compounds with GPR151 activ; 90 min; 0 = compound-well median, 100 = enzyme-acceptor control; activation, % at 11.2 µM; actives 0.3% (n = 6,700);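 active = mean percent activation in the counterscreen above 29.09%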;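 also: counterscreen on off-target GPR119 to flag nonselective hits from the GPR151 activator screen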
Numbers without * were called inactive; . = not tested or not shown; ! = a repeat was not active. Shown are actives, neighbours in structure and some others; about 3.4% of the full set was active somewhere.

SMILES	FBW7 activator	GPR151 activ	MITF primary	TEAD-YAP block	GPR151 confirm	GPR119 ag
Cc1cnn(C(=S)NCc2ccco2)c1	-0.4	5.1*	7.7	-1.7	0.0	-7.4
CCSc1nnc(NC(=O)c2ccc(OC)c([N+](=O)[O-])c2)s1	0.0	-0.8	9.8	-6.7	.	.
COc1ccc(NC(=O)CN2C(=O)C(c3ccccc3)Oc3cccnc32)cc1OC (centres undefined)	0.2	6.3*	-3.5	-2.8	0.4	-0.1
CCC(Oc1ccccc1)c1nnc(NC(=O)Cc2ccccc2)s1 (centres undefined)	0.4	27.9*	17.1	3.6	-0.3	-10.6
CCC(=O)Nc1ccc(NC(=O)/C=C/c2cc(Br)ccc2OC)cc1	0.0	9.6*	-4.5	7.2	-0.2	1.3
CCOC(=O)c1oc2ccccc2c1NC(=O)c1ccc(Cl)s1	0.3	6.5*	15.4	-26.2	-0.5	-2.1
CCN1/C(=C/c2ccc3cc(OC)ccc3[n+]2CC)Sc2ccc(C3CCCCC3)cc21	-0.6	9.3*	23.5	88.4*	-0.5	-3.0
OCCC1CN(Cc2cccc(F)c2F)CCN1Cc1ccc(F)cc1 (centres undefined)	0.0	0.8	3.1	-0.4	.	.
CCc1ccc(OCC(=O)Nc2cc(C)on2)cc1	0.3	-0.9	4.1	-50.8	.	.
COC(=O)c1ccc([N+](=O)[O-])c(OC(=O)c2ccccc2F)c1	0.0	-1.5	7.2	2.9	.	.
CC1CCc2c(sc(NC(=O)c3ccccc3Cl)c2C(=O)N2CCCCCC2)C1 (centres undefined)	0.1	-0.3	-12.9	-15.4	.	.
O=C(CSc1nnnn1-c1ccc(F)cc1F)N1CCOCC1	0.3	5.5*	12.4	-10.9	1.5	11.9
O=C(c1ccc(Cl)cc1)c1cc(NC(=O)c2cc(Br)cc(Br)c2O)ccc1Cl	0.2	8.2*	2.8	6.8	0.8	-3.3
CN1C(=O)/C(=C/C2=Cc3ccccc3OC2)SC1=S	-0.1	1.1	-6.3	5.6	.	.
CCN(CC)C(=S)SCCC(=O)NC(=O)Nc1ccc(F)cc1	-0.5	23.8*	0.7	14.2	-0.7	-3.3
COc1ccccc1Oc1ccc(N2C(=O)c3cccc([N+](=O)[O-])c3C2=O)cc1	-0.4	8.4*	-2.1	-8.1	-0.4	-6.4
Nc1nc2ncc(CNc3ccc(C(=O)NC(CCC(=O)O)C(=O)O)cc3)nc2c(=O)[nH]1 (centres undefined)	0.3	0.2	11.8	15.2	.	.
Cc1ccc(C(=O)CC(=O)C(=O)Nc2ncccc2O)c(C)c1	-0.7	8.3*	-24.3	5.4	0.4	8.9
CCOc1ccc(NC(=O)CN(Cc2ccccc2)S(=O)(=O)c2ccc(OC)c(OC)c2)cc1	0.3	-0.7	11.2	10.0	.	.
CCCNC(=O)CCCOc1ccc(Cl)cc1Cl	0.2	13.2*	12.2	-4.1	-1.4	3.1
O=C(O)CCC/C=C/C[C@@H]1[C@@H](/C=C/[C@@H](O)COc2cccc(C(F)(F)F)c2)[C@H](O)C[C@@H]1O	.	5.1*	2.0	.	1.6	7.7
O=S(=O)(c1ccc(Cl)c(Cl)c1)N1CCc2ccccc21	0.0	1.2	-6.9	14.3	.	.
CCN(CC)C(=O)Cn1c(=O)n(-c2ccc(C)cc2)c(=O)c2oc3ccccc3c21	-0.1	5.2*	16.4	12.4	-0.5	-3.0
CCN(CC)C(=O)C1CCCN(Cc2cc(Br)c(OC)cc2OC)C1 (centres undefined)	-0.1	1.6	34.5	-16.5	.	.
O=S(=O)(Nc1ccc(N2CCC(NCCN3CCOCC3)CC2)cc1)c1ccccc1	1.1	-0.1	14.3	1.1	.	.
SMILES	FBW7 activator	GPR151 activ	MITF primary	TEAD-YAP block	GPR151 confirm	GPR119 ag
CN(C)CCCN1c2ccccc2CCc2ccc(Cl)cc21	-0.2	10.5*!	17.0	0.2	0.1	-11.9
CC(=O)Nc1ccc(NC(=S)NC(=O)c2cccc(Cl)c2)cc1	0.3	1.8	0.9	-22.8	.	.
CCN(CC)c1ccc(/C=N/N2C(=O)c3ccccc3C2=O)c(O)c1	0.2	8.3*	-71.6	3.8	-0.3	2.2
CCOc1cc(C2C(C(=O)OC)=CN(CCOC)C=C2C(=O)OC)cc([N+](=O)[O-])c1O	-0.4	6.0*	5.6	4.4	0.9	-1.3
COc1ccc(-c2cc(C(=O)NCc3cccnc3)no2)cc1	0.0	0.2	0.7	-29.0	.	.
Oc1ccc(Sc2ccc(O)cc2)cc1	-0.2	-0.2	2.6	-1.7	.	.
C1CCC(Nc2nc3nonc3nc2N2CCC(N3CCCC3)CC2)C1	-0.1	1.7	3.6	-3.3	.	.
CCc1c(C)nc2cc(-c3ccc(OC)c(OC)c3)nn2c1NCCO	-0.1	0.0	-2.4	-28.9	.	.
CCCS(=O)(=O)N1CCN(Cc2cccnc2)CC1	-0.1	2.9	46.4	1.6	.	.
COCC(=O)N1CCN(CC(=O)c2ccco2)CC1	0.1	4.9*	9.0	4.9	0.0	-6.5
O=C(Nc1ccccc1)c1ccc(N2C(=O)C3C4C=CC(C4)C3C2=O)cc1 (centres undefined)	0.0	5.0*	-1.0	-51.6	0.8	13.4
CC1=C(C(=O)Nc2ccc(F)cc2)C(c2ccc(N(C)C)cc2)C2=C(CC(C)(C)CC2=O)N1 (centres undefined)	0.0	5.6*	14.5	-33.8	-0.1	4.1
Cc1ccc(NC(=O)CS(=O)(=O)c2ccccc2)cc1	0.0	6.1*	4.9	-6.7	0.2	9.9
Cc1ccc(C(=O)Nc2ccc(F)cc2)cc1S(=O)(=O)N1CCCCCC1	-0.2	-0.2	-1.3	-16.6	.	.
Cc1cccc(-n2cc(-c3ccccc3)c3c(N4CCN(c5cccc(Cl)c5)CC4)ncnc32)c1	0.0	0.5	-9.4	-2.5	.	.
CC1C2NC(=S)NC1(C)Oc1ccccc12 (centres undefined)	0.0	7.4*	8.4	0.7	0.1	9.0
Cn1cccc1C(=O)NC(=O)CSc1cccc[n+]1[O-]	-0.2	4.9*	-0.8	-3.1	0.7	7.0
CC(C)Sc1nc2c(c(=O)[nH]1)C(c1cccs1)C1=C(CCCC1=O)N2 (centres undefined)	-0.1	5.2*	11.3	2.2	1.2	5.6
O=C(O)c1cccc([N+](=O)[O-])c1C(=O)Nc1cccc(Cl)c1Cl	0.0	7.6*	-2.2	-2.4	0.4	4.5
